Test [1] is described as follows: qHTS assay for small molecules that induce genotoxicity in human embryonic kidney cells expressing luciferase-tagged ATAD5 (AID 651632). Further: nearly all actives have a fitted effect of over 15% in size. The method, boiled down:
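DMSO vehicle served as the control. HEK293T reporter cells, 16 hr at 37C, then 30 min Amplite at room temperature; ATAD5 induction is measured as luciferase activity.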

Test [2] in a line: qHTS assay for small molecule disruptors of the mitochondrial membrane potential - cell viability (AID 720634; calls by dose curve;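 further: human HepG2 liver cancer cells; series mostly up to about 83 µM; nearly all actives have a fitted effect of over 20% in size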). The method, boiled down: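 Viability of HepG2 cells is scored from ATP content by luminescence; cells are exposed to compound for 1 hr at 37 C and 5% CO2, then dosed with m-MPI dye before the CellTiter-Glo reagent.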
Test [3] can be described thus: qHTS assay to test for compound auto fluorescence at 590 nm (red) in HepG2 cells (AID 720674). The method, boiled down:
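Fluorescence at 590 nm emission following 540 nm excitation was recorded from HepG2 wells one hour after compound transfer, with DMSO-only wells as vehicle and Rose Bengal sodium equivalency as the scale.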
For orientation: qHTS replaces the single test concentration by a dilution series.

The nature of test [4]: qHTS assay to test for compound auto fluorescence at 460 nm (blue) in HEK293 cells (AID 720678). In a few lines: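 HEK293 cells (2,000 per well, medium with 10% dialyzed FBS) attached for 4-5 hr at 37C, then received compound and stood overnight at 37C, 5% CO2. Blue fluorescence was read at Ex/Em 405/460 nm and expressed relative to triamterene.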
Test [5] can be described thus: qHTS assay to test for compound auto fluorescence at 535 nm (green) in HEK293 cells (AID 720680).
Test [6] can be described thus: qHTS assay to test for compound auto fluorescence at 460 nm (blue) in HEK293 cell free culture (AID 720681). The method, boiled down: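 Compounds were added to cell-free DMEM with 10% FBS and fluorescence read directly. The blue channel used 405 nm excitation and 460 nm emission, with triamterene as the reference fluorophore.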
A short description of test [7]: qHTS assay to test for compound auto fluorescence at 535 nm (green) in HEK293 cell free culture (AID 720682). In a few lines: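 Using fluorescein as calibrant, autofluorescence was quantified at 485/535 nm in cell-free DMEM containing 10% FBS after pintool addition of compound or vehicle.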
A short description of test [8]: qHTS assay to test for compound auto fluorescence at 590 nm (red) in HEK293 cell free culture (AID 720683). The method, boiled down: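 Cell-free wells of DMEM with 10% FBS received compound, and intrinsic fluorescence was read at excitation/emission 540/590 nm. Values expressed as equivalence to Rose Bengal sodium.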
Test [9] in a line: qHTS assay to test for compound auto fluorescence at 590 nm (red) in HepG2 cell free culture (AID 720684). In a few lines: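 Rose Bengal sodium served as the reference for red signal. Test compounds were dispensed into serum-containing MEM (10% FBS) without cells, and plates were read at 540/590 nm.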
Test [10] can be described thus: qHTS assay to test for compound auto fluorescence at 460 nm (blue) in HepG2 cell free culture (AID 720685). The method, boiled down: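 Cell-free plates of MEM plus 10% FBS received 23 nL compound or DMSO vehicle; blue-channel (405/460 nm) intensity scored against triamterene as reference fluorophore.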
Test [11] can be described thus: qHTS assay to test for compound auto fluorescence at 460 nm (blue) in HepG2 cells (AID 720687). In a few lines:
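HepG2 cells in MEM with 10% FBS, attached overnight at 37 C, were exposed to compound or DMSO for 1 hr at 37 C, 5% CO2. Blue fluorescence was read at 405/460 nm, with triamterene as reference fluorophore.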

Test [12] in a line: qHTS assay to identify small molecule antagonists of the glucocorticoid receptor (GR) signaling pathway - cell viability counter screen (AID 720693). Further: nearly all actives have a fitted effect of over 55% in size. Further: potency means the concentration at half of the fitted maximal effect.
Test [13] can be described thus: qHTS assay to identify small molecule antagonists of the thyroid receptor (TR) signaling pathway - cell viability counter screen (AID 743064). Further: nearly all actives have a fitted effect of over 50% in size. Further: potency means the concentration at half of the fitted maximal effect. The method, boiled down: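 Counter screen for cytotoxicity: compound plus T3 (1 nM final) on GH3.TRE-Luc cells, 23.5 h at 37 °C, then fluorescence viability readout with CellTiter-Fluor.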
Test [14] deals with Aromatase (Homo sapiens) (UniProt P11511). Kind of test: qHTS assay to identify aromatase inhibitors (AID 743083). Further: series mostly up to about 70 µM; nearly all actives have a fitted effect of over 55% in size.
The nature of test [15]: qHTS assay to identify aromatase inhibitors - cell viability counter screen (AID 743084).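 Further: cells stimulated with testosterone during compound exposure; nearly all actives have a fitted effect of over 55% in size.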
Test [16] concerns the target Aryl hydrocarbon receptor (Homo sapiens) (UniProt P35869). Kind of test: qHTS assay to identify small molecule that activate the aryl hydrocarbon receptor (AhR) signaling pathway (AID 743085).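 Further: HG2L7.5c1 human HepG2 liver cells with stably integrated DRE-driven firefly reporter; series mostly up to about 70 µM; nearly all actives have a fitted effect of over 15% in size.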 The method, boiled down: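 Measured in HG2L7.5c1 cells: CellTiter-Fluor signal (30 min incubation, 37C) for viability, then luciferase luminescence (30 min, room temperature). Compound contact time was 24 h at 37C, following a 5 h pre-incubation.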

The nature of test [17]: qHTS assay for small molecules that induce genotoxicity in human embryonic kidney cells expressing luciferase-tagged ATAD5 - cell viability (AID 651634; calls by dose curve; further: nearly all actives have a fitted effect of over 25% in size; further: potency means the concentration at half of the fitted maximal effect). The method, boiled down: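 Here HEK293T cells with the ATAD5 luciferase reporter are incubated with test compounds for 15.5 hr, and cytotoxicity is then gauged by measuring protease activity in live cells using fluorescence.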

Test [18] deals with Acetylcholinesterase (Homo sapiens) (UniProt P22303). Briefly: Acetylcholinesterase (AChE) small molecule antagonists: colormetric cell-based qHTS assay (AID 1347395; calls by dose curve; further: nearly all actives have a fitted effect of over 30% in size). The method, boiled down: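 Neuroblastoma line SH-SY5Y supplied the enzyme; cells were preincubated with compound for 30 min at 37 C and 5% CO2. Acetylthiocholine with DTNB was then added for 90 min at 37 C, and thiocholine was measured by colour.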

Test [19] has the same target. Briefly: Acetylcholinesterase (AChE) small molecule antagonists: enzyme-based qHTS assay (AID 1347397; calls by dose curve; further: nearly all actives have a fitted effect of over 55% in size). Conditions: Potency: AChE enzyme activity inhibition; outcome: AChE enzyme activity inhibition. In a few lines: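 Colorimetric DTNB read-out of thiocholine released from acetylthiocholine by recombinant human AChE (50 mU/mL as dispensed). Compounds were preincubated 30 min at RT before substrate/DTNB addition, with a 10 min RT reaction.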

Test [20] has the same target. Kind of test: Acetylcholinesterase (AChE) small molecule antagonists: fluorescence cell-based qHTS assay (AID 1347398; calls by dose curve; further: nearly all actives have a fitted effect of over 50% in size). Conditions: Potency: AChE activity; outcome: AChE activity. The method, boiled down: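 SH-SY5Y, 2,000 cells/well, attached overnight; cmpd 30 min 37 C; acetylthiocholine/Thiolite Green cocktail 40 min RT; fluorescence Ex/Em 490/520 nm.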

The structures appear in SMILES notation. Where “and” joins values, the source holds several entries; their conditions need not be identical. Equal values may be shown once. Unmarked numbers belong to inactive results. Records with an inconclusive call do not appear. Calls of active or inactive are those of the source. Unless noted, the call rests on the fitted dose curve; in most records, active means well fitted curve in the direction sought with a large enough effect in the repeat runs; inconclusive means weak or mixed curves; inactive means no such curve, though single readings can be large; an effect the other way counts as inactive or inconclusive.
On the % scale 0 is the no-effect control and ±100 the full control effect.

Sequence of Aryl hydrocarbon receptor (Homo sapiens) (P35869 whole entry, looked up): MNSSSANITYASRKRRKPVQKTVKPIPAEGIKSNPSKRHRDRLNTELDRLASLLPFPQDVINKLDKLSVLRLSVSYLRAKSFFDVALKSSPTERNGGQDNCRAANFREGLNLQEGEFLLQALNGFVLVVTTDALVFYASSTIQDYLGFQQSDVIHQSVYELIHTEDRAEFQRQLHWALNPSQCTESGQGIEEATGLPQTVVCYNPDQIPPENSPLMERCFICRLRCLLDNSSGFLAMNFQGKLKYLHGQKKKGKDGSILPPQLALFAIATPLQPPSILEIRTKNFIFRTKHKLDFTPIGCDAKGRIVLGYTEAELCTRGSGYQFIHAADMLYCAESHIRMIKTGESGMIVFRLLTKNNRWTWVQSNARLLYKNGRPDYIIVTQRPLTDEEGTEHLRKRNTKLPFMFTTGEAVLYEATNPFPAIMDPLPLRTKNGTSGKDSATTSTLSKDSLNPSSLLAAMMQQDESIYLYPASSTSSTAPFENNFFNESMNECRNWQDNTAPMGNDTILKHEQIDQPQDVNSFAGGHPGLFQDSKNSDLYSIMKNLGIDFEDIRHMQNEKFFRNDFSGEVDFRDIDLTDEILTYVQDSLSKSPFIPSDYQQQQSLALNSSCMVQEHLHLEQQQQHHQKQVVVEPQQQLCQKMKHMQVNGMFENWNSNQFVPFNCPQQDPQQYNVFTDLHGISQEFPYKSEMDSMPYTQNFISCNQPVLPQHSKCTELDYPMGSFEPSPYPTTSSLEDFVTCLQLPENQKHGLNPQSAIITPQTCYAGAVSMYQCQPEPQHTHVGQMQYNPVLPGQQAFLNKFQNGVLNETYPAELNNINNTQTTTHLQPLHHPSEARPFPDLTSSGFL
Sequence of Acetylcholinesterase (Homo sapiens) (P22303 whole entry, looked up): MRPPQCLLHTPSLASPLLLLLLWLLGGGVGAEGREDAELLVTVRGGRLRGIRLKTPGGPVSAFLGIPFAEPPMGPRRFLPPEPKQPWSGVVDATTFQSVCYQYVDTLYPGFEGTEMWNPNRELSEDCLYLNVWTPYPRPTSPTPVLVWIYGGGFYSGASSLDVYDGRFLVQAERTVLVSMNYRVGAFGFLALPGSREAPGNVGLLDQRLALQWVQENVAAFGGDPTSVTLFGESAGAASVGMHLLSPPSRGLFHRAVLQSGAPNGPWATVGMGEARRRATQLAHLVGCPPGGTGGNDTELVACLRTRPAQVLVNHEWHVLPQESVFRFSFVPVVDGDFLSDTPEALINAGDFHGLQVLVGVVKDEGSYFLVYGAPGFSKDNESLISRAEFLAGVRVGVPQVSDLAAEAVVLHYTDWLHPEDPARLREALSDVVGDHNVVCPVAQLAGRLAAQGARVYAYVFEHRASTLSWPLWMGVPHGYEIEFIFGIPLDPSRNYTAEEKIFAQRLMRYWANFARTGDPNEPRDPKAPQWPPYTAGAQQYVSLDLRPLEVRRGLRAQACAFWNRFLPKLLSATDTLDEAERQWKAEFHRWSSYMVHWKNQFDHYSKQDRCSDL
Sequence of Aromatase (Homo sapiens) (P11511 whole entry, looked up): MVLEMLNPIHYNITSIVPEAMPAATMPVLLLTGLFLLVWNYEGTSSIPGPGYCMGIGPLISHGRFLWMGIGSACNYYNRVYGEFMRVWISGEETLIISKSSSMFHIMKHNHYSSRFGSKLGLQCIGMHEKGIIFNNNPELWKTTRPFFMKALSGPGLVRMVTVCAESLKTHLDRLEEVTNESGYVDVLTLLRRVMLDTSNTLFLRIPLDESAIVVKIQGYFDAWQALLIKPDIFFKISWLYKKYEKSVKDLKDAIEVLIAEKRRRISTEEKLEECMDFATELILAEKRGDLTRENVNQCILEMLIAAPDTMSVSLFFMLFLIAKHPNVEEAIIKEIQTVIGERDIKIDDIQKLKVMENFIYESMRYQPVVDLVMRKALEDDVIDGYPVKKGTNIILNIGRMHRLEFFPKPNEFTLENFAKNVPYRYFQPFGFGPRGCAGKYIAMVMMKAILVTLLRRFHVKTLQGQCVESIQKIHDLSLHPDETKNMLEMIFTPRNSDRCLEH

Turning to `CC(C)[C@@]1(NC(=O)[C@@H]2C[C@@H]3c4cccc5[nH]cc(c45)C[C@H]3N(C)C2)O[C@@]2(O)[C@@H]3CCCN3C(=O)[C@H](Cc3ccccc3)N2C1=O`, the Potency result in test [1], in test [2], in test [4], in test [5], in test [6] and in test [7] was “inactive” each time. Also, the Potency result in test [10], in test [11], in test [12], in test [14], in test [15] and in [16] was “inactive” each time. Also, the outcome in test [3], in test [8] and in test [9] was inactive. In addition, in test [13], the Potency is 23.7 µM (active) and 21.1 µM (active).
With `C=C[C@H]1CN2CC[C@H]1C[C@@H]2[C@@H](O)c1ccnc2ccccc12`, the Potency entry in test [1], in [17], in test [2], in test [4], in test [5] and in [6] was “inactive” each time. Moreover, the Potency result in test [7], in test [10], in [11], in [12], in [13] and in test [14] was “inactive” throughout. The Potency result in test [15] and in test [16] was “inactive” in each case. Further, the compound was called inactive in [3], in test [8] and in test [9].
For `CNC1(c2ccccc2Cl)CCCCC1=O` (stereo unspecified), the Potency result in [1], in test [17], in [2], in [4], in test [5] and in [6] was “inactive” each time. The Potency entry in [7], in test [10], in test [11], in [12], in test [13] and in [14] was “inactive” throughout. Also, the Potency result in [15] and in test [16] was “inactive” in each case. For the same compound, the call in test [3], in test [8] and in [9] was inactive.
`CC(=O)O[C@H]1C[C@H](O[C@H]2[C@@H](O)C[C@H](O[C@H]3[C@@H](O)C[C@H](OC4CC[C@@]5(C)[C@H](CC[C@@H]6[C@@H]5CC[C@]5(C)[C@@H](C7=CC(=O)OC7)CC[C@]65O)C4)O[C@@H]3C)O[C@@H]2C)O[C@H](C)[C@H]1O[C@@H]1O[C@H](CO)[C@@H](O)[C@H](O)[C@H]1O` (stereo partly specified): the Potency entry in test [1], in test [2], in [4], in test [5], in [6] and in [7] was “inactive” in each case. Also, the Potency result in test [10], in [11], in test [13], in test [14], in test [15] and in test [16] was “inactive” throughout. Also, the Potency in test [17] was 298 nM (active); in test [12] it was 756 nM (active). Also, the compound was classed as inactive in test [3], in test [8] and in [9].
With `CN1[C@@H]2CC[C@H]1CC(OC1c3ccccc3CCc3ccccc31)C2` (stereo partly specified), the Potency result in test [1], in test [17], in test [2], in test [4], in test [5] and in [6] was “inactive” in each case. The Potency result in test [7], in [10], in test [11], in test [12], in test [14] and in [15] was “inactive” in each case. The Potency entry in test [16] is “inactive”. Also, the result in [3], in test [8] and in test [9] was inactive. Moreover, the Potency in [13] was 2.85 µM (active).
On to `N[C@@H](Cc1ccc(O)cc1)C(=O)O`, for which the activity, negative = inhibition in test [18] was -0.421% [at 10.5 µM]. Also, the activity change, negative = inhibition in test [19] is -0.135% [at 10.5 µM]; in [20] it was 10.1% [at 10.5 µM].
On to `CC(C)(C)c1ccc(C(O)CCCN2CCC(C(O)(c3ccccc3)c3ccccc3)CC2)cc1` (stereo unspecified), for which the Potency entry in test [18], in test [19] and in test [20] was “inactive” throughout.
For the compound `Cc1cc2c(C(C)C)c(O)c(O)c(C=O)c2c(O)c1-c1c(C)cc2c(C(C)C)c(O)c(O)c(C=O)c2c1O`, the Potency result in test [18], in [19] and in [20] was “inactive” throughout.
`O=C(O)/C=C/c1cnc[nH]1`: the Potency result in [18], in [19] and in [20] was “inactive” each time.

The values are drawn from PubChem BioAssay (Tox21).
